Structures can show the parent of a compound that is named as a salt.

Experimental findings from the supplement of paper PMC3414501 are described below.

In assay [1] the test system is S. cerevisiae SK1 pCDA2-eGFP (USY613), sporulating. As to the kind of experiment: CDA2-GFP sporulation assay sensitivity score (z-score vs DMSO controls); higher = stronger inhibition of sporulation, active = hit call of the paper.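 Note: active if sensitivity score above 5.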
Assay [2] relates to S. cerevisiae NKY1551 his4x/his4B, sporulating. Nature of the assay: HIS4 meiotic recombination assay sensitivity score (z-score vs DMSO controls); higher = stronger inhibition of sporulation/recombination, active = hit call of the paper.
Assay [3] relates to S. cerevisiae AD1-9 (efflux-pump deficient), vegetative growth in YPD. As to the kind of experiment: growth sensitivity score (doubling time z-score vs DMSO controls); higher = slower growth, strongly negative scores also mark growth inhibition (complete suppression), active = hit call of the paper. The method in brief:
(§1)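 Optical density of Saccharomyces cerevisiae cultures in microtiter plates was followed every 15 min for 24 hours after seeding at an OD600 of 0.065. Eight solvent-only wells were run per experiment. Growth sensitivity scores were found by subtracting the solvent-only mean from the compound mean and dividing by the solvent-only standard deviation.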

Assay [4] has as its system S. cerevisiae BY4741 (wild-type), vegetative growth in YPD. Described as above. The method in brief: as §1
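Throughout, for HIS4 meiotic recombination assay sensitivity score (z-score vs DMSO controls): active if sensitivity score above 5.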

With `C[C@H](CCC(=O)O)[C@H]1CC[C@H]2[C@@H]3C(=O)C[C@@H]4CC(=O)CC[C@]4(C)[C@H]3CC(=O)[C@]12C` [Dehydrocholic acid] (stock concentration (mM, diluted 1:100): 10), the “CDA2-GFP sporulation assay sensitivity score” value in assay [1] is 0.09 (inactive). Besides, the “HIS4 meiotic recombination assay sensitivity score” value in assay [2] was -0.93 (inactive). Further, the growth sensitivity score in assay [3] was -1.13 (inactive); in assay [4] it was -0.69 (inactive).
In the same order, the values of `CC[C@H]1OC(=O)[C@H](C)[C@@H](O[C@H]2C[C@@](C)(OC)[C@@H](O)[C@H](C)O2)[C@H](C)[C@@H](O[C@@H]2O[C@H](C)C[C@H](N(C)C)[C@H]2O)[C@](C)(OC)C[C@@H](C)C(=O)[C@H](C)[C@@H](O)[C@]1(C)O` [Clarithromycin] (stock concentration (mM, diluted 1:100): 10) are -0.51 (inactive), -1.54 (inactive), -1.97 (inactive) and 1.37 (inactive).
In the case of `CC(=O)[C@@]1(O)CC[C@H]2[C@@H]3C[C@H](C)C4=CC(=O)CC[C@]4(C)[C@H]3CC[C@@]21C` [Medroxyprogesterone] (stock concentration (mM, diluted 1:100): 10), the “CDA2-GFP sporulation assay sensitivity score” value in assay [1] is -0.44 (inactive). Besides, the “HIS4 meiotic recombination assay sensitivity score” value in assay [2] was 0.24 (inactive). Further, the results for the growth sensitivity score in assay [3] and in assay [4] were 4.15 (active) and -0.01 (inactive), respectively.
As for `CC(=O)O[C@H]1C[C@@H]2CC[C@@H]3[C@H](CC[C@@]4(C)[C@H]3C[C@H]([N+]3(C)CCCCC3)[C@@H]4OC(C)=O)[C@@]2(C)C[C@@H]1N1CCCCC1` [Vecuronium bromide] (stock concentration (mM, diluted 1:100): 10), the “CDA2-GFP sporulation assay sensitivity score” value in assay [1] was 1.32 (inactive). In addition, in assay [2], the “HIS4 meiotic recombination assay sensitivity score” value was -1.64 (inactive). The growth sensitivity score is -5.36 in assay [3] and 0.21 (inactive) in assay [4].
In the same order, the values of `CCN1CCCC1CNC(=O)c1cc(S(=O)(=O)CC)c(N)cc1OC` (stereo unspecified) [Amisulpride] (stock concentration (mM, diluted 1:100): 10) are -0.38 (inactive), -0.66 (inactive), -0.73 (inactive) and -0.22 (inactive).
The like results for `CNCC[C@H](Oc1cccc2ccccc12)c1cccs1` [Duloxetine] (stock concentration (mM, diluted 1:100): 10) were, in that order, 1.64 (inactive), -1.33 (inactive), 99.6 (active) and 11 (active).
The like results for `CN(C/C=C/C#CC(C)(C)C)Cc1cccc2ccccc12` [Terbinafine hydrochloride] (stock concentration (mM, diluted 1:100): 8.9) were, in that order, -2.07 (inactive), -0.72 (inactive), 30.1 (active) and 93.8 (active).
For the molecule `Cc1cccc(C)c1NC(=O)C1CCCCN1C` (stereo unspecified) [Mepivacaine hydrochloride] (stock concentration (mM, diluted 1:100): 10), the “CDA2-GFP sporulation assay sensitivity score” value in assay [1] was 1.82 (inactive). Further, the “HIS4 meiotic recombination assay sensitivity score” value in assay [2] was 0.1 (inactive). Also, the growth sensitivity score in assay [3] is -3.28; in assay [4], -0.29 (inactive).
Turning to `C[C@]12CC[C@@H]3c4ccc(O)cc4CC[C@H]3[C@@H]1CC[C@@H]2O` [Beta-Estradiol] (stock concentration (mM, diluted 1:100): 10), in assay [1], the “CDA2-GFP sporulation assay sensitivity score” value is 0.49 (inactive). The “HIS4 meiotic recombination assay sensitivity score” value in assay [2] is -2.13 (inactive). The growth sensitivity score in assay [3] was 10.3 (active); in assay [4], 3.35 (active).
The like results for `CC(C)(C)NC(=O)[C@H]1CC[C@H]2[C@@H]3CC[C@H]4NC(=O)C=C[C@]4(C)[C@H]3CC[C@]12C` [Finasteride] (stock concentration (mM, diluted 1:100): 10) were, in that order, 3.51 (inactive), 3.09 (inactive), 20.2 (active) and 1.37 (inactive).
For the molecule `Cc1ncc([N+](=O)[O-])n1CC(O)CCl` (stereo unspecified) [Ornidazole] (stock concentration (mM, diluted 1:100): 10), in assay [1], the “CDA2-GFP sporulation assay sensitivity score” value was -0.66 (inactive). The “HIS4 meiotic recombination assay sensitivity score” value in assay [2] was -0.66 (inactive). The growth sensitivity score in assay [3] was -0.62 (inactive); in assay [4], -2.78.
On to `COC(=O)C1=C(C)NC(C)=C(C(=O)OCC(C)C)C1c1ccccc1[N+](=O)[O-]` (stereo unspecified) [Nisoldipine] (stock concentration (mM, diluted 1:100): 10), for which the “CDA2-GFP sporulation assay sensitivity score” value in assay [1] is -0.05 (inactive). Besides, in assay [2], the “HIS4 meiotic recombination assay sensitivity score” value was -2.61 (inactive). In addition, the values for the growth sensitivity score in assay [3] and in assay [4] were 89.2 (active) and 57 (active), respectively.
On to `CC(C)NCC(O)COc1ccc(COCCOC(C)C)cc1` (stereo unspecified) [Bisoprolol fumarate] (stock concentration (mM, diluted 1:100): 8.5), for which the “CDA2-GFP sporulation assay sensitivity score” value in assay [1] is 0.16 (inactive). In addition, the “HIS4 meiotic recombination assay sensitivity score” value in assay [2] was -0.11 (inactive). Moreover, the results for the growth sensitivity score in assay [3] and in assay [4] were -0.36 (inactive) and 0.65 (inactive), respectively.
As for `C[C@]12CC[C@@H]3c4ccc(OS(=O)(=O)O)cc4CC[C@H]3[C@@H]1CCC2=O` (stock concentration (mM, diluted 1:100): 10), the “CDA2-GFP sporulation assay sensitivity score” value in assay [1] is 4.09 (inactive). Besides, the “HIS4 meiotic recombination assay sensitivity score” value in assay [2] is 1.4 (inactive). Also, the growth sensitivity score was 0.01 (inactive) in assay [3] and -0.87 (inactive) in assay [4].
